PubChem BioAssay
Values joined by “and” are separate entries in the source; they are usually repeats but may differ in a detail not shown here. Identical values can stand only once. Active and inactive are the calls of the source.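 The calls were made as follows, unless noted: active = thallium flux through the channel raised or lowered by more than 3 SD from vehicle-only wells, actives on both sides; inactive = the rest.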

How the values were obtained:
[1] = tested on: Hepatitis C virus NS3 helicase; test: blockers of NS3h binding to DNA – biochemical, fluorescence polarization, NIH Clinical Collection, primary screen (AID 743270; call rule not given here); conditions: NS3 helicase binding to Cy5-dT15 DNA, stronger effect = higher value, concentration not given here
[2] = molecular target: Single-stranded DNA-binding protein (Escherichia coli (strain K12)) (UniProt P0AGE0); test: SSB-ssDNA binding inhibitors – biochemical, fluorescence polarization, NIH Clinical Collection, counter-screen for HCV NS3 helicase inhibitor project (AID 743271; in the data active = inhibition above about 28%); conditions: E. coli SSB-DNA binding, stronger effect = higher value, concentration not given here
[3] = compounds distorting NS3 helicase fluorescence signal – biochemical, NIH Clinical Collection, artefact control for HCV NS3 helicase inhibitor project (AID 743272; call rule not given here;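 also: HCV NS3 helicase with a Cy5 labelled single stranded DNA probe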); conditions: fluorescence interference counterscreen, HCV NS3 helicase assay; stronger effect = lower value
[4] = Wnt pathway potentiators raising nuclear beta-catenin – imaging, WNT3A-conditioned medium, mouse C2C12, NPC library, primary screen (AID 1117326; in the data active = nuclear beta-catenin stimulation mostly above about 4.2%, no sharp cut-off; inactive = mostly below about 10%); conditions: stronger effect = higher value
[5] = stimulators of insulin release from INS-1E, primary screen, cell-based, 5 mM glucose, NPC library (AID 1117329;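 active = compound raises insulin release from rat beta cells at 5 mM glucose, no numeric limit stated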); conditions: rat INS-1E insulin secretion, at 10 µM, stronger effect = higher value
[6] = growth inhibition of GSK3B-pretreated HCT116 cells – cell-based, CellTiter-Glo, 0.2 to 20 µM (AID 1117336;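 active = compounds lowering colon cancer cell viability after pretreatment blocking the GSK3B kinase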); conditions: HCT116 viability after GSK3B inhibitor, at 20 µM, stronger effect = higher value
[7] = inhibition of endothelial tube formation, primary screen, imaging, VEGF stimulated, CD31 staining, tube area, NPC library (AID 1117340;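 active = compound that reduces growth-factor-driven endothelial tube area in a mixed cell culture, no cutoff stated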); conditions: VEGF-stimulated ADSC/ECFC co-culture, at 10 µM, stronger effect = higher value
[8] = GLP1 release stimulators, primary, NCI-H716, NPC library (AID 1117341;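 active = compound raises GLP1 secretion from the human gut endocrine cells, with no numeric limit stated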); conditions: NCI-H716 cells, at 10 µM, stronger effect = higher value
[9] = HCT116 colon cancer cell growth inhibition, primary screen, CellTiter-Glo luminescence, NPC library (AID 1117342;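 active = compounds that lower survival of HCT116 colon cancer cells in the luminescence readout, no numeric limit stated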); conditions: at 20 µM (top of the series)
[10] = reduced SW480 viability measured with CellTiter-Glo, NPC library, primary (AID 1117343;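 active = compounds that lower viability of the colon cancer cells in the luminescence readout, with no numeric limit stated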); conditions: CellTiter-Glo luminescence; at 20 µM (top of the series)
[11] = NPC library primary testing for decreased DLD-1 cell viability via CellTiter-Glo (AID 1117346;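 active = compounds that lower survival of DLD-1 colon cancer cells in the luminescence readout, no cutoff given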); conditions: DLD-1 viability, CellTiter-Glo luminescence; at 20 µM (top of the series)
[12] = molecular target: 6-phosphogluconate dehydrogenase, decarboxylating (Homo sapiens) (UniProt P52209); test: inhibition of human phosphogluconate dehydrogenase – biochemical, recombinant enzyme, NADPH absorbance, primary screen (AID 1159550;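 active = at least 20% inhibition of 6-phosphogluconate dehydrogenase activity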); conditions: recombinant 6PGD, NADPH absorbance 341 nm; at 10 µM; stronger effect = higher value
Sequence of 6-phosphogluconate dehydrogenase, decarboxylating (Homo sapiens) (P52209 whole entry, looked up): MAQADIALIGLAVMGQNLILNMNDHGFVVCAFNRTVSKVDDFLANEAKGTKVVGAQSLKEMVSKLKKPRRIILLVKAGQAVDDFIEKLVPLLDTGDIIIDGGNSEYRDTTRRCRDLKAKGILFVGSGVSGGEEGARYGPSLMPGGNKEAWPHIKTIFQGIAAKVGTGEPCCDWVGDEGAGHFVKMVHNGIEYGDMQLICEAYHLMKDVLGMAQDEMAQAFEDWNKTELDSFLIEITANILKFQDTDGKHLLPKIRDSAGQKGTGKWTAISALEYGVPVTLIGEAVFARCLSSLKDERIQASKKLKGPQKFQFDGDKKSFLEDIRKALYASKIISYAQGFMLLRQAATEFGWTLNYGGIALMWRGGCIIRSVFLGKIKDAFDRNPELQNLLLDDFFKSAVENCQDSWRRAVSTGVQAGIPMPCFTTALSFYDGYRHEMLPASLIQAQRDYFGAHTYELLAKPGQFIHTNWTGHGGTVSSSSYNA

[13] = EMT-state selective cytotoxicity in co-culture – imaging, PC-3E GFP, TEM4-18 mCherry, primary screen (AID 1345086;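 active = compounds killing one labelled cell type while sparing the other, by normalised counts and ratio limits, not self-fluorescent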;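 as to all read-outs here: cells exposed to compound for 72 h before imaging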;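 as to red/green cell ratio (normalised): normalised mesenchymal count divided by normalised epithelial count so high means epithelial killing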); conditions: PC-3E GFP / TEM4-18 mCherry co-culture, imaging cell counts, at 1 µM; for red/green cell ratio (normalised): actives lie on both sides, counts scaled to control wells, 1 = unselective
[14] = MELAS cybrid and Rieske KO viability enhancers – cell-based, MELAS cybrids, Rieske KO mouse fibroblasts, CellTiter-Glo, primary screen (AID 1508586;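 active = mean z-score across replicates of 1.96 or higher in either the MELAS or the Rieske mutant cell line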;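 also: z relative to plate mean and SD of compound and empty wells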); conditions: low glucose
[15] = molecular target: NAD(+) hydrolase SARM1 (Homo sapiens) (UniProt Q6SZW1); test: blocking NAD cleavage by SARM1 SAM-TIR – cell lysate, NAD-Glo luminescence (AID 1508614;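 active = compound whose remaining NAD level is above about 45 nM, limit read from the data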;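 also: higher remaining NAD means stronger inhibition of SARM1 NADase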); conditions: SAM-TIR HEK293T lysate NADase, at 1 µM, stronger effect = higher value
Sequence of NAD(+) hydrolase SARM1 (Homo sapiens) (Q6SZW1 whole entry, looked up, the tested form may be a part): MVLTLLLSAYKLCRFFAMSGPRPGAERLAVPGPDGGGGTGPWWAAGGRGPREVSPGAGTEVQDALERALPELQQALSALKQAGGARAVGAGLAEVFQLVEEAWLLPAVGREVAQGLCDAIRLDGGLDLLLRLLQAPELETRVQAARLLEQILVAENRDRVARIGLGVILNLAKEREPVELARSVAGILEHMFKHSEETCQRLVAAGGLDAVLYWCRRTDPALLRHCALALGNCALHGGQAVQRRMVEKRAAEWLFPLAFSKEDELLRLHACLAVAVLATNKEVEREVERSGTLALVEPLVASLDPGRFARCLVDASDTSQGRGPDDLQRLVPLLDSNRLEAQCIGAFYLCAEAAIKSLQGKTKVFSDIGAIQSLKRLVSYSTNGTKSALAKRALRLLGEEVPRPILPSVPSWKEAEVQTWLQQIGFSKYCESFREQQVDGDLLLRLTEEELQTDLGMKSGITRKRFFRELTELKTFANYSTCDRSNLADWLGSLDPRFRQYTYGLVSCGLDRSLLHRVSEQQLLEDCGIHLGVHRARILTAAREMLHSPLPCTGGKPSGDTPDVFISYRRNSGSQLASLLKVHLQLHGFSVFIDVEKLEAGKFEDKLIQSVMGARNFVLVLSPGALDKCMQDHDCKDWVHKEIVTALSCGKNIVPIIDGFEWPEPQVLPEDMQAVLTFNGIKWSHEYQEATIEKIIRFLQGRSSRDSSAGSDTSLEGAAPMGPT

[16] = molecular target: Mitogen-activated protein kinase 7 (Homo sapiens) (UniProt Q13164); test: Gal4-ERK5 driven luciferase induction – cell-based, HTS, primary screen (AID 1508626;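 active = luciferase signal above three times the same-plate solvent-only control wells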;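 also: luciferase driven by Gal4-ERK5 fusion binding five Gal4 sites before minimal TATA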); conditions: HeLa Gal4-ERK5 transactivation, 18 h, at 5 µM, stronger effect = higher value
Sequence of Mitogen-activated protein kinase 7 (Homo sapiens) (Q13164 whole entry, looked up, the tested form may be a part): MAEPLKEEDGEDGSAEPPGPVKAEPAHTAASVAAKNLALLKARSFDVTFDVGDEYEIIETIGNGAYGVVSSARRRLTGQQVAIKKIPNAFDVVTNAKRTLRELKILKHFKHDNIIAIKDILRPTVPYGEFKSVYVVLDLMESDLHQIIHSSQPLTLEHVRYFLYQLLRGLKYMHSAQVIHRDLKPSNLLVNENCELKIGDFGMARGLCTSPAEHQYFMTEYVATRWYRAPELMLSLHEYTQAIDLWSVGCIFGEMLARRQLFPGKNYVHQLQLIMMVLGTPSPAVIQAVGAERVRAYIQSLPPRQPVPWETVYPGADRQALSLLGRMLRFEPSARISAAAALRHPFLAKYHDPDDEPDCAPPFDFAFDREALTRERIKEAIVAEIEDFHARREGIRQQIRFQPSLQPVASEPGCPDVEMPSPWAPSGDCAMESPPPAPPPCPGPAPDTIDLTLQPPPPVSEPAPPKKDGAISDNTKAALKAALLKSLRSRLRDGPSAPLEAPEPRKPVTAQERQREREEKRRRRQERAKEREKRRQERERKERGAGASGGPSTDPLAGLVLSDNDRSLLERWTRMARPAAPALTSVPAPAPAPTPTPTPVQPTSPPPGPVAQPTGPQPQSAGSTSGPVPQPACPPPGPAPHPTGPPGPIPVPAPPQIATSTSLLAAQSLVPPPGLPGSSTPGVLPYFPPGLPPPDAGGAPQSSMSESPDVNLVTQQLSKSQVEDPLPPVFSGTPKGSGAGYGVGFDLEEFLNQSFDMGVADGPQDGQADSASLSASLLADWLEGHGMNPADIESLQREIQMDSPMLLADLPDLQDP

[17] = tested on: F380Y; test: BK channel mutant inhibitors and activators – cell-based, U2OS BacMam, thallium flux, beta subunits, selectivity assay, profiling panel (AID 1259406); conditions: U2OS BacMam BK variants, at 30 µM;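 also: initial slope of Thallos dye fluorescence rise after thallium is added; log ratio against the mean of 0.3% DMSO vehicle wells on the same plate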
[18] = tested on: F380Y/beta2Delta; test: as above; conditions: U2OS BacMam BK variants, at 30 µM
[19] = molecular target: Calcium-activated potassium channel subunit alpha-1 (Homo sapiens) + Leucine-rich repeat-containing protein 26 (Homo sapiens) (UniProt Q12791+Q2I0M4); test: as above; conditions: U2OS BacMam BK variants, F380Y/Slo1WT/gamma1, at 30 µM
Sequence of Calcium-activated potassium channel subunit alpha-1 (Homo sapiens) + Leucine-rich repeat-containing protein 26 (Homo sapiens) (Q2I0M4 whole entry, looked up, one chain of several): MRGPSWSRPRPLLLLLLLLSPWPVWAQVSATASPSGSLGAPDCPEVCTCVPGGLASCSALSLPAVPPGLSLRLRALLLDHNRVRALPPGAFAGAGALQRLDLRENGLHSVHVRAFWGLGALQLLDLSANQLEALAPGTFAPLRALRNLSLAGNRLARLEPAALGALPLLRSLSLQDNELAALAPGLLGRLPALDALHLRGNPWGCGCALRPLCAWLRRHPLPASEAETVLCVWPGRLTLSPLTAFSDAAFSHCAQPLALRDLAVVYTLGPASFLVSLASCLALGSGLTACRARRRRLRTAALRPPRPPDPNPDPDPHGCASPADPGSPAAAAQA

[20] = viability loss with induced miR-34 in A549 – imaging, A549 dox-inducible miR-34, nuclei and caspase counts, primary screen (AID 1347080;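 active = compounds whose cell count with miR-34 switched on is under 0.7 times the count with it off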); conditions: A549 miR-34 inducible, Hoechst nuclei count, 48 h
[21] = measured here: epithelial PC-3E GFP cell survival
[22] = measured here: mesenchymal TEM4-18 mCherry cell survival
[23] = MELAS cybrid survival, CellTiter-Glo 48 h, stronger effect = higher value
[24] = Rieske KO mouse fibroblast survival, CellTiter-Glo 72 h
[25] = stronger effect = lower value, cell number ratio, induced over uninduced
[26] = measured here: relative caspase fold change +Dox/-Dox
[27] = measured here: total cells with miR-34 induction, stronger effect = lower value
[28] = measured here: total cells without miR-34 induction

Nc1c2c(nc3ccccc13)CCCC2
0.161 and -0.102: z-score [14, 24]
2.2%: nuclear beta-catenin stimulation ([4]; stimulation, at 2 µM)
0.89: normalised cell number [13, 21]
1.3: normalised cell number [13, 22]
active: insulin secretion stimulation [5] 32.7%
inactive: inhibition [1] -4.36% | inhibition [2] -0.1% | fluorescence ratio [3] 0.85 | nuclear beta-catenin stimulation ([4]; at 10 µM) 1.3% | viability decrease [6] 2.75% | tube area decrease [7] 19% | GLP1 secretion stimulation [8] 13% | inhibition of viability [9] 4.9% | viability decrease (inhibition) [10] 22.5% | viability decrease (inhibition) [11] 3.1% | inhibition [12] -0.369% | red/green cell ratio (normalised) [13] 1.47 | z-score [14, 23] 0.221 and 0.852 | remaining NAD [15] 10 nM | luciferase signal [16] 164 AU | log fold change Tl+ flux [17] 0.0646 | log fold change Tl+ flux [18] -0.00945 | log fold change Tl+ flux [19] 0.00974

CCN(CC)C(=S)SSC(=S)N(CC)CC
0.17: normalised cell number [13, 22]
-0.351 (inactive) and 0.325 and -1.17: z-score [14, 23]
inactive: inhibition [1] -1.19% | inhibition [2] -1.64% | fluorescence ratio [3] 0.99 | nuclear beta-catenin stimulation ([4]; at 10 µM) 5.4% | insulin secretion stimulation [5] 4.8% | viability decrease [6] 9.9% | tube area decrease [7] 35.6% | GLP1 secretion stimulation [8] 6.3% | inhibition of viability [9] 18.6% | viability decrease (inhibition) [10] 39.4% | viability decrease (inhibition) [11] 30.8% | inhibition [12] 1.47% | red/green cell ratio (normalised) [13] 0.63 | remaining NAD [15] 10 nM | luciferase signal [16] 16 AU | log fold change Tl+ flux [17] -0.0143 | log fold change Tl+ flux [18] 0.0251
0.27: normalised cell number [13, 21]
active: log fold change Tl+ flux [19] 0.093
2.3%: nuclear beta-catenin stimulation ([4]; stimulation, at 2 µM)
-4.19 and 10.8 and 3.81: z-score [14, 24]

CN(C)CCN(Cc1ccccc1)c1ccccn1
10300 and 8350 and 10800: cell count [20, 27]
0.99: normalised cell number [13, 22]
0.8%: nuclear beta-catenin stimulation ([4]; stimulation, at 2 µM)
inactive: inhibition [1] 0.4% | inhibition [2] -0.87% | fluorescence ratio [3] 0.93 | nuclear beta-catenin stimulation ([4]; at 10 µM) 1.1% | insulin secretion stimulation [5] 13% | viability decrease [6] -23.2% | tube area decrease [7] 5.3% | GLP1 secretion stimulation [8] 4.8% | inhibition of viability [9] 13.3% | viability decrease (inhibition) [10] -2.1% | viability decrease (inhibition) [11] -41.1% | inhibition [12] 4.76% | red/green cell ratio (normalised) [13] 0.96 | fold change [20, 25] 1.02 and 1.23 and 0.865 | z-score [14, 23] -0.152 and -0.218 | remaining NAD [15] 10 nM | luciferase signal [16] 32 AU | log fold change Tl+ flux [18] -0.027 | log fold change Tl+ flux [19] 0.0226
1.02: normalised cell number [13, 21]
1.94 and 0.367 and 2.89: fold change [20, 26]
-0.132 and 0.37: z-score [14, 24]
active: log fold change Tl+ flux [17] -0.114
10100 and 6800 and 12500: cell count [20, 28]

CCn1cc(C(=O)O)c(=O)c2cc(F)c(N3CCNCC3)cc21
inactive: nuclear beta-catenin stimulation ([4]; at 10 µM) 0.1% | insulin secretion stimulation [5] 1.1% | viability decrease [6] 13.9% | tube area decrease [7] -4.6% | GLP1 secretion stimulation [8] 4.3% | inhibition of viability [9] 4.5% | viability decrease (inhibition) [10] -12% | viability decrease (inhibition) [11] -0.1% | inhibition [12] -0.111% | red/green cell ratio (normalised) [13] 1.22 and 1.14 | fold change [20, 25] 0.843 and 0.881 and 0.867 | z-score [14, 23] 1.33 and -0.232 | remaining NAD [15] 10 nM | luciferase signal [16] 56 AU
-1.2%: nuclear beta-catenin stimulation ([4]; stimulation, at 2 µM)
0.92 and 1.12: normalised cell number [13, 21]
1.43 and 1.17: fold change [20, 26]
-0.144 and -0.221: z-score [14, 24]
1.13 and 1.28: normalised cell number [13, 22]
7840 and 11600 and 9850: cell count [20, 27]
9310 and 13200 and 11400: cell count [20, 28]

NC(N)=NC(=O)c1nc(Cl)c(N)nc1N
inactive: inhibition [1] 6.73% | inhibition [2] 13.8% | fluorescence ratio [3] 0.9 | nuclear beta-catenin stimulation ([4]; at 10 µM) 0.7% | insulin secretion stimulation [5] 4.35% | viability decrease [6] 3.2% | tube area decrease [7] 1.1% | GLP1 secretion stimulation [8] 2% | inhibition of viability [9] 3% | viability decrease (inhibition) [10] 1.8% | viability decrease (inhibition) [11] -11.5% | inhibition [12] 7.13% | red/green cell ratio (normalised) [13] 0.85 | z-score [14, 23] -0.14 and -0.352 and 0.738 | remaining NAD [15] 10 nM | luciferase signal [16] 44 AU | log fold change Tl+ flux [17] -0.00821 | log fold change Tl+ flux [18] -0.0347 | log fold change Tl+ flux [19] 0.0238
0.245 and 0.664 and 0.681: z-score [14, 24]
1.1: normalised cell number [13, 22]
1.29: normalised cell number [13, 21]
-2%: nuclear beta-catenin stimulation ([4]; stimulation, at 2 µM)

CC1(C)O[C@@H]2C[C@H]3[C@@H]4C[C@H](F)C5=CC(=O)C=C[C@]5(C)[C@H]4[C@@H](O)C[C@]3(C)[C@]2(C(=O)CO)O1
1.6%: nuclear beta-catenin stimulation ([4]; stimulation, at 2 µM)
1.38 and 0.877: fold change [20, 26]
0.665: z-score [14, 24]
7800 and 6650: cell count [20, 28]
active: luciferase signal [16] 344 AU
7820 and 5180: cell count [20, 27]
inactive: inhibition [1] -0.45% | inhibition [2] -1.24% | fluorescence ratio [3] 0.99 | nuclear beta-catenin stimulation ([4]; at 10 µM) -0.2% | insulin secretion stimulation [5] 1.6% | viability decrease [6] -31.1% | tube area decrease [7] -14.6% | GLP1 secretion stimulation [8] -0.5% | inhibition of viability [9] -1.83% | viability decrease (inhibition) [10] 15% | viability decrease (inhibition) [11] -3.1% | inhibition [12] -16.5% | fold change [20, 25] 1 and 0.779 | z-score [14, 23] -0.397 | remaining NAD [15] 10 nM | log fold change Tl+ flux [17] 0.00732 | log fold change Tl+ flux [18] -0.0212 | log fold change Tl+ flux [19] -0.0123
